Measurements published in the supplement of paper PMC10849652.
About 7,900 targets were measured; listed, in parts, are those with a hit and a random draw of the rest. About 0.6% of all pairs of compound and target were hits.

Compound: Cc1cc(Nc2cc(N3CCN(C)CC3)nc(Sc3ccc(NC(=O)C4CC4)cc3)n2)n[nH]1 [tozasertib]
Experiment: log2 fold change, soluble protein after heating vs DMSO (PISA); higher = thermal stabilisation; K562 cells, 10 uM, 30 min; active = over 0.2 and 3.5 SD of the protein, either way, in both replicates (recomputed)
Outline: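 For each measurement, 10 μM compound was applied for 30 min to K562 cells at 2×10^6 cells/mL. Aliquots were heated for 3 min across 48°C-58°C, pooled, and extracted in PBS with 0.5% NP-40 at 4°C; the supernatant after 21,000xg for 90 min was soluble protein. This was quantified by TMTpro 16plex LC-MS/MS with channel sums equalised, and thermal stability was reported relative to control samples from duplicates, on a log2 fold-change scale.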

UniProt O60911, sequence (O60911 whole entry, looked up): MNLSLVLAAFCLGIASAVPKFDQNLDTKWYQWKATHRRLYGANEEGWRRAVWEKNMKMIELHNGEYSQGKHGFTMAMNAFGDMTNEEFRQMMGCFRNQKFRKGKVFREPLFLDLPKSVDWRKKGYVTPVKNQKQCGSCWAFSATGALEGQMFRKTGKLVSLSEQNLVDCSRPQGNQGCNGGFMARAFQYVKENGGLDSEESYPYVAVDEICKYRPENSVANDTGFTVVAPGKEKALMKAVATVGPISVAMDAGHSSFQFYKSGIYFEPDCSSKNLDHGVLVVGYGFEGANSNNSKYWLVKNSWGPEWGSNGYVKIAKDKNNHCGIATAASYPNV
UniProt P00374, sequence (P00374 whole entry, looked up): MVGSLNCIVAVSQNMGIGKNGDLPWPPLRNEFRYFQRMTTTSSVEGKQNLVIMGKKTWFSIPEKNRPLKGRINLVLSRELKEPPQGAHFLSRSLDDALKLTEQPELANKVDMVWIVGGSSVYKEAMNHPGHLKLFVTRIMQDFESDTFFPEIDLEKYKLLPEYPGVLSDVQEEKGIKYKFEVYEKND
UniProt O60610, sequence (O60610 whole entry, looked up): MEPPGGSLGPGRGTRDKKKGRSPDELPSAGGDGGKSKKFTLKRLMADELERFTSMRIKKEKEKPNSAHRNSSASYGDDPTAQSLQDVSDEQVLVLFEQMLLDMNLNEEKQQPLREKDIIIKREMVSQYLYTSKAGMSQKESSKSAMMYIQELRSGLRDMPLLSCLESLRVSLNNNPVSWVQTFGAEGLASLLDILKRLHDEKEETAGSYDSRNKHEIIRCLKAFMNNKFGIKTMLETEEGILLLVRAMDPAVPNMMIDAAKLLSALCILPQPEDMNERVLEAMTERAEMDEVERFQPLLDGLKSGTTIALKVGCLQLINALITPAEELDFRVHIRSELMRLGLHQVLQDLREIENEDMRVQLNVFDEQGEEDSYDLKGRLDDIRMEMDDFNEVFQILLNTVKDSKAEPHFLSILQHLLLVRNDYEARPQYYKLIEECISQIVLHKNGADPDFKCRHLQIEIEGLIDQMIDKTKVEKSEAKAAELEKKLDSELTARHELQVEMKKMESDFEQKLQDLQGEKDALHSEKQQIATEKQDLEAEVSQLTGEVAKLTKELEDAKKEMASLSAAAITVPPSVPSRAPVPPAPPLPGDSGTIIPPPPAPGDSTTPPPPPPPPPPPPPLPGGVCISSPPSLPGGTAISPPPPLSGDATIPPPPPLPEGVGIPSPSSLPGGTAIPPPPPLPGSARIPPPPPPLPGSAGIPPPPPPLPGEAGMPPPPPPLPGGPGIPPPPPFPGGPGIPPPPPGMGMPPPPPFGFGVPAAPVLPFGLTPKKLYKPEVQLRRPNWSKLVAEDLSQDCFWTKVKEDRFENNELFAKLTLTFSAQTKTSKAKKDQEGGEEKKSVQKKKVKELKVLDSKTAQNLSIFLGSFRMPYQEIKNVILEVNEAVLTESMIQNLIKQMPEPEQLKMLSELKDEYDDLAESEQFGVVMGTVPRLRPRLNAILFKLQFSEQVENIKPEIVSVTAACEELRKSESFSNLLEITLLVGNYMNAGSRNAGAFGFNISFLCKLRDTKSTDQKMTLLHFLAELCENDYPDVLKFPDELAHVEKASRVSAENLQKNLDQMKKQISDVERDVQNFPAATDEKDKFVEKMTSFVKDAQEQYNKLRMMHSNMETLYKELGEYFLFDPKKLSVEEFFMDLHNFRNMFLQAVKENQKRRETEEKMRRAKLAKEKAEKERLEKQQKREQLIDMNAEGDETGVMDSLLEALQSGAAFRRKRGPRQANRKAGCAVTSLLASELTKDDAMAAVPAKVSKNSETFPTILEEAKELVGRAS
UniProt Q8NF50, sequence (Q8NF50 whole entry, looked up): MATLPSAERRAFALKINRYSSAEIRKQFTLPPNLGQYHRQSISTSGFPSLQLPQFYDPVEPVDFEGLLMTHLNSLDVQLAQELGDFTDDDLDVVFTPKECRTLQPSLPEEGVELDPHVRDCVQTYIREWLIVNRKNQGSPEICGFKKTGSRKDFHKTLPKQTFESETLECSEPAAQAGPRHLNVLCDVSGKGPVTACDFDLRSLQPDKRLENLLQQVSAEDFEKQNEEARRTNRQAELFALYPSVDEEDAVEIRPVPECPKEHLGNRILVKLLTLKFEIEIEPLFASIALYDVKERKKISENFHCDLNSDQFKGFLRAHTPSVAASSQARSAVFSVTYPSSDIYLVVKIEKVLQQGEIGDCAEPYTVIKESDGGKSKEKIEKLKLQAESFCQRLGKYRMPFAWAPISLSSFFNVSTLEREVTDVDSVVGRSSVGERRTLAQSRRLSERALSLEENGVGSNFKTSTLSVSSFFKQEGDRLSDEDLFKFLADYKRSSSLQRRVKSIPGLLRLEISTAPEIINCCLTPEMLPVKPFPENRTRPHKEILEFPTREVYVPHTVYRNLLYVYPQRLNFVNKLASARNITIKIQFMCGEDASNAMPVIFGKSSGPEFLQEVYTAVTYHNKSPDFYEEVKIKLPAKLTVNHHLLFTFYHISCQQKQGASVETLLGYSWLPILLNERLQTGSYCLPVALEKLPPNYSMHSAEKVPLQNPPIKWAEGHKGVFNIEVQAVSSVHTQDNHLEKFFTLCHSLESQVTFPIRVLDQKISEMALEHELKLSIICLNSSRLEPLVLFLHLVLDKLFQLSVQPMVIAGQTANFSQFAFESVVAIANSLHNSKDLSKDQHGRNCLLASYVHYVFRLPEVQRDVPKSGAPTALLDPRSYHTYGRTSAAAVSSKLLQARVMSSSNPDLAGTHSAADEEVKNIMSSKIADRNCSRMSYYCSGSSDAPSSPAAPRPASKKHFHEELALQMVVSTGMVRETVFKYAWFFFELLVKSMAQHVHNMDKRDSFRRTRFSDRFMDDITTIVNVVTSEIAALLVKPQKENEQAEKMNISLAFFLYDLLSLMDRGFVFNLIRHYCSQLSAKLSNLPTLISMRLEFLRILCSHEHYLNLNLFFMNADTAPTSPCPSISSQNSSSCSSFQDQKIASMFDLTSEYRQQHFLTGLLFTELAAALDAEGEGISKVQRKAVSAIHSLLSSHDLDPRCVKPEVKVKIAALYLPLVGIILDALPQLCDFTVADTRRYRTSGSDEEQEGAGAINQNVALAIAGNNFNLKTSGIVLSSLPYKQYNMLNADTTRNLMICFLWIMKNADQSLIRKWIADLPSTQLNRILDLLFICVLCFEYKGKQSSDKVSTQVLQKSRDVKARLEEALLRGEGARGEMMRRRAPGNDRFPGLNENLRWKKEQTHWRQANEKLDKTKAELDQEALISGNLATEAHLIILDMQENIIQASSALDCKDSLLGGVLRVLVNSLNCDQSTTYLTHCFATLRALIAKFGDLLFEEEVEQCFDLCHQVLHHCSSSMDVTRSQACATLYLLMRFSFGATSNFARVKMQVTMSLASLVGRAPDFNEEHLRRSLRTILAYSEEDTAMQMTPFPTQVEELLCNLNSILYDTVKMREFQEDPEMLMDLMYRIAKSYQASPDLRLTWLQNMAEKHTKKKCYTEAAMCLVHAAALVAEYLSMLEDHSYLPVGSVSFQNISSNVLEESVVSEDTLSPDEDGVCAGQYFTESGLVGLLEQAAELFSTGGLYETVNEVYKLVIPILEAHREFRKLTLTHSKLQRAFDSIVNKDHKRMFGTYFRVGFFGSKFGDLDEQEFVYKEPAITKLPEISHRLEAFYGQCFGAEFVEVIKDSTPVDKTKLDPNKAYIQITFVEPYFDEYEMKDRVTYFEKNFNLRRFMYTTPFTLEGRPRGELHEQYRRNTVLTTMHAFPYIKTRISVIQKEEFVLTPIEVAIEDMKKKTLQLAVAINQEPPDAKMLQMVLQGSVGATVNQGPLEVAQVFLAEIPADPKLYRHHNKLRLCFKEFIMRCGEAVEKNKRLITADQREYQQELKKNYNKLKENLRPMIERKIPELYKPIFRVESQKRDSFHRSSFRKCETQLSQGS
UniProt Q16850, sequence (Q16850 whole entry, looked up): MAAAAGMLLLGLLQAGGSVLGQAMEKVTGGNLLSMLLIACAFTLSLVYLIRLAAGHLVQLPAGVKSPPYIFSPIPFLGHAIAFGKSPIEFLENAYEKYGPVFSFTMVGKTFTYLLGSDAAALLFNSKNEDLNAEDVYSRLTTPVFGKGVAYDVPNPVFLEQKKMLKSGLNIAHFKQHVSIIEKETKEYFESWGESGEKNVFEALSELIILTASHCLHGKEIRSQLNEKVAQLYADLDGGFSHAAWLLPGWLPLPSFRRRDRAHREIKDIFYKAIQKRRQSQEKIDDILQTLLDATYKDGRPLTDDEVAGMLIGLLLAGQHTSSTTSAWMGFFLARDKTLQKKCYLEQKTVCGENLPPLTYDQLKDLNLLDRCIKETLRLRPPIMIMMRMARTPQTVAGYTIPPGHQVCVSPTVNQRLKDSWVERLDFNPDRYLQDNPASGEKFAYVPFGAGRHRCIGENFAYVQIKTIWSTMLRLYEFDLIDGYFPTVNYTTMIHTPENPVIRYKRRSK
UniProt Q9H4H8, sequence (Q9H4H8 whole entry, looked up): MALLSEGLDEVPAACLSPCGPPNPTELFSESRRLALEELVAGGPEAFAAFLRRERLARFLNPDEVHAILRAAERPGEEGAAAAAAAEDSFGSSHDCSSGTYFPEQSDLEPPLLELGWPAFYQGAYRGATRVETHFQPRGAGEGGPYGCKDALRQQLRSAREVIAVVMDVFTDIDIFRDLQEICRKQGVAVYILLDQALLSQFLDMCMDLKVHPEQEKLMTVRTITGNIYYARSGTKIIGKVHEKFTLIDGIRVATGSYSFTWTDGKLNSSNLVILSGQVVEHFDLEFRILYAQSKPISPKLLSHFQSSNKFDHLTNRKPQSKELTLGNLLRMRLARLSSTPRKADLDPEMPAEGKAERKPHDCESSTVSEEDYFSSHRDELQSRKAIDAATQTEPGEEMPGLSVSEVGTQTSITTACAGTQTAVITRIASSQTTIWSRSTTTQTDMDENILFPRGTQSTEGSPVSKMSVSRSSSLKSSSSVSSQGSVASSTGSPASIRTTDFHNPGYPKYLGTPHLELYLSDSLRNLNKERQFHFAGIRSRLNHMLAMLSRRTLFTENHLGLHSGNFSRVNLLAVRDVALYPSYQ

log2 fold change, inactive:
DOCK8 (UniProt Q8NF50) -0.119
EEF1B2 (UniProt P24534) 0.052
CTSL (UniProt P07711) -0.081
DNM2 (UniProt P50570) -0.071
EIF2AK1 (UniProt Q9BQI3) -0.028
DIAPH1 (UniProt O60610) 0.153
DUS2 (UniProt Q9NX74) -0.013
ERCC2 (UniProt P18074) -0.014
DYNC1LI2 (UniProt O43237) 0.018
DYNC1I2 isoform 5 (UniProt Q13409) -0.022
DIP2A (UniProt Q14689) -0.077
DMXL1 (UniProt Q9Y485) -0.03
DDOST (UniProt P39656) 0.022
DHFR (UniProt P00374) -0.151
CUX1 isoform 3 (UniProt P39880) 0.029
DNAJB12 (UniProt Q9NXW2) -0.001
CTSV (UniProt O60911) -0.031
EFCAB14 (UniProt O75071) -0.097
EXOC5 (UniProt O00471) 0.014
DUS3L (UniProt Q96G46) 0.043
EFL1 (UniProt Q7Z2Z2) -0.009
DYRK1A isoform 2 (UniProt Q13627) -0.051
FAF2 (UniProt Q96CS3) 0.016
ETNK1 (UniProt Q9HBU6) 0.021
EIF4G1 isoform 8 (UniProt Q04637) 0.008
DNAH5 (UniProt Q8TE73) 0.082
EEA1 (UniProt Q15075) -0.012
DBT (UniProt P11182) 0.038
FAM118A (UniProt Q9NWS6) -0.088
CUX1 isoform 2 (UniProt Q13948) -0.029
DNAH11 (UniProt Q96DT5) -0.165
EXOSC10 (UniProt Q01780) -0.118
CYBA (UniProt P13498) -0.043
FADS1, A0A0A0MR51 -0.011
FAM117A (UniProt Q9C073) -0.12
EEF1AKNMT (UniProt Q8N6R0) 0.071
CYP51A1 (UniProt Q16850) -0.031
FAM83D (UniProt Q9H4H8) 0.025
DNTTIP2 (UniProt Q5QJE6) -0.037
EED, A0A5F9ZI63 -0.016
